# Test results: paper PMC7862700, “An all-to-all approach to the identification of sequence-specific readers for epigenetic DNA modifications on cytosine”
# Tests used:
# Test in all cases: DAPPL (digital affinity profiling via proximity ligation, sequencing); 10 mM Tris-HCl pH 7.5, 50 mM NaCl, 1 mM DTT, 4% glycerol, room temperature, 30 min; GST-TFs on glutathione beads, 16-mer random dsDNA library, 0.1% formaldehyde crosslink after washing; high values mean tight binding
# [1] = molecular target: T1, FEV (Homo sapiens, UniProt Q99581 1-238); conditions: protein: recombinant; tags: N-terminal GST; dsDNA, one strand shown
# T1 sequence: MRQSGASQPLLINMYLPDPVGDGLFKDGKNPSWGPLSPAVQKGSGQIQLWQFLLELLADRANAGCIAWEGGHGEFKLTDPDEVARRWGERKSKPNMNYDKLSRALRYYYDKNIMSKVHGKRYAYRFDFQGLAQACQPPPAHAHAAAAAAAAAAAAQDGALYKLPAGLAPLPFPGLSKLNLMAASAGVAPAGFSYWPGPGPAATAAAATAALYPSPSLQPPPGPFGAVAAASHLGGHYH
# How it was run: (§1)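 Binding signal is given per hexamer as its read frequency for a factor divided by its frequency in the tag-only sample. GST-fused human transcription factors were expressed in yeast, captured on glutathione beads, barcoded with DNA and pooled with that sample, then incubated with 200 nmole of a 16-mer random double-stranded DNA library in Tris/NaCl/DTT/glycerol buffer for 30 min at room temperature. The pools were then washed, crosslinked, proximity-ligated, amplified by PCR and sequenced on an Illumina NextSeq500.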
# [2] = molecular target: ETV5 (Homo sapiens, UniProt P41161 1-510); conditions: protein: recombinant; tags: N-terminal GST; dsDNA, one strand shown
# How it was run: as §1
# [3] = molecular target: HSF1 (Homo sapiens, UniProt Q00613 1-529); conditions: protein: recombinant; tags: N-terminal GST; chain copies: 3; dsDNA, one strand shown
# How it was run: as §1
# [4] = molecular target: T2, SPIC (Homo sapiens, UniProt Q8N5J4 1-248); conditions: protein: recombinant; tags: N-terminal GST; dsDNA, one strand shown
# T2 sequence: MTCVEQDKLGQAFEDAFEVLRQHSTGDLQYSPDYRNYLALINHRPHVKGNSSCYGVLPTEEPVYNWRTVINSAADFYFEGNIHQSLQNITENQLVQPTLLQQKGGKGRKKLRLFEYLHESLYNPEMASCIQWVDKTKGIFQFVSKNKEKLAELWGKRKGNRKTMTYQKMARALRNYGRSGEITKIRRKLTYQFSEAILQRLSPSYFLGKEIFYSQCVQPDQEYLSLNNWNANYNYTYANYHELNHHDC
# How it was run: as §1
# [5] = molecular target: ELF4 (Homo sapiens, UniProt Q99607 1-663); conditions: protein: recombinant; tags: N-terminal GST; dsDNA, one strand shown
# How it was run: as §1
# [6] = molecular target: T3, ELK4 (Homo sapiens, UniProt P28324-2 1-405); conditions: protein: recombinant; tags: N-terminal GST; dsDNA, one strand shown
# T3 sequence: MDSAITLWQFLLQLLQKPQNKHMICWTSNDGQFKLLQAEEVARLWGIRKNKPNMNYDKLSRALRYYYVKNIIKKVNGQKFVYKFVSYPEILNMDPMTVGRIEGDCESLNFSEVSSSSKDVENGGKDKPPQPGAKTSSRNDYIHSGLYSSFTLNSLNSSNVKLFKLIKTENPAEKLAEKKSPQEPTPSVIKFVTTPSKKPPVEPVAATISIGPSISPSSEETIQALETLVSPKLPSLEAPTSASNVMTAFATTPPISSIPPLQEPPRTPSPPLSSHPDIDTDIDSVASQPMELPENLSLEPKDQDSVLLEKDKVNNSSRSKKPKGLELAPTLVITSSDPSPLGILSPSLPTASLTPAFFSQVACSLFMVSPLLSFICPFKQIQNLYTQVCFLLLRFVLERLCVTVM
# How it was run: as §1
# [7] = molecular target: T4, ETV2 (Homo sapiens, UniProt O00321 1-342); conditions: protein: recombinant; tags: N-terminal GST; dsDNA, one strand shown
# T4 sequence: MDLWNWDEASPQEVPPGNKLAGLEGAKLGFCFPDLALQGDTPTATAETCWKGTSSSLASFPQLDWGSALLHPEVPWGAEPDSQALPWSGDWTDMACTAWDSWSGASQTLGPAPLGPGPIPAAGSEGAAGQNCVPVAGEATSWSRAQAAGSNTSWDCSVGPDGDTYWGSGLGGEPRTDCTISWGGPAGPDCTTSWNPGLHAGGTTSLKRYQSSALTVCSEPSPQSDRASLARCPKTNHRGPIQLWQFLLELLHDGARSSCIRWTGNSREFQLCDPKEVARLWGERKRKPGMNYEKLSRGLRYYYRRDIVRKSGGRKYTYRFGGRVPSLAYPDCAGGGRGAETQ
# How it was run: as §1
# [8] = molecular target: T5, ELF3 (Homo sapiens, UniProt P78545 1-371); conditions: protein: recombinant; tags: N-terminal GST; dsDNA, one strand shown
# T5 sequence: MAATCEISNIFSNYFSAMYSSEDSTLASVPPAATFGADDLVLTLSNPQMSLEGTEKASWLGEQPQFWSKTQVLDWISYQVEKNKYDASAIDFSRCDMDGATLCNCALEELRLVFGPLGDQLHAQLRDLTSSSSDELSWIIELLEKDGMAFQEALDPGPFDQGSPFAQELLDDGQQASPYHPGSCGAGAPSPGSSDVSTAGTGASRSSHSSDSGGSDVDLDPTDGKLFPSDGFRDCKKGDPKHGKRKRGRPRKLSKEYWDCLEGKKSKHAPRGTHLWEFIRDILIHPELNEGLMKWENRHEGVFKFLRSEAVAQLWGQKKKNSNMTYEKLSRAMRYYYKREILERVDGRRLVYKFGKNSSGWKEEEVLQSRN
# How it was run: as §1
# [9] = molecular target: CRX (Homo sapiens, UniProt O43186 1-299); conditions: protein: recombinant; tags: N-terminal GST; dsDNA, one strand shown
# How it was run: as §1
# [10] = molecular target: ETV1 (Homo sapiens, UniProt P50549 1-477); conditions: protein: recombinant; tags: N-terminal GST; dsDNA, one strand shown
# How it was run: as §1
# [11] = molecular target: T6, ERF (Homo sapiens, UniProt P50548 1-548); conditions: protein: recombinant; tags: N-terminal GST; dsDNA, one strand shown
# T6 sequence: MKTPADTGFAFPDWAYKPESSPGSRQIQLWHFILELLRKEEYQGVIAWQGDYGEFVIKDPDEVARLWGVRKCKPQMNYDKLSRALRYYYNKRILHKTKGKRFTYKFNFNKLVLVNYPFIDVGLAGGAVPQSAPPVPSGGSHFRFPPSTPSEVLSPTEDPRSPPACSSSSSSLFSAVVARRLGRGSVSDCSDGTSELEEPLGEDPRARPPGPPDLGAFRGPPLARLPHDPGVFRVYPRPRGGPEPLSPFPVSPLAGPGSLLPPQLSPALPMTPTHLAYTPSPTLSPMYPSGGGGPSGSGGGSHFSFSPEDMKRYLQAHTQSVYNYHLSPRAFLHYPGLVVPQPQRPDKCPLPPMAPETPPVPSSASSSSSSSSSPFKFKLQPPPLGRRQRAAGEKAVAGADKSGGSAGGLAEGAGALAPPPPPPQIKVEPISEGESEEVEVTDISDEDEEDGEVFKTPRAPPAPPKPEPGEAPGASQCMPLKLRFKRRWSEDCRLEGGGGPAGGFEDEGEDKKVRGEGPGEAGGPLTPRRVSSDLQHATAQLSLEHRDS
# How it was run: as §1
# [12] = molecular target: T7, ETV3L (Homo sapiens, UniProt Q6ZN32 1-361); conditions: protein: recombinant; tags: N-terminal GST; dsDNA, one strand shown
# T7 sequence: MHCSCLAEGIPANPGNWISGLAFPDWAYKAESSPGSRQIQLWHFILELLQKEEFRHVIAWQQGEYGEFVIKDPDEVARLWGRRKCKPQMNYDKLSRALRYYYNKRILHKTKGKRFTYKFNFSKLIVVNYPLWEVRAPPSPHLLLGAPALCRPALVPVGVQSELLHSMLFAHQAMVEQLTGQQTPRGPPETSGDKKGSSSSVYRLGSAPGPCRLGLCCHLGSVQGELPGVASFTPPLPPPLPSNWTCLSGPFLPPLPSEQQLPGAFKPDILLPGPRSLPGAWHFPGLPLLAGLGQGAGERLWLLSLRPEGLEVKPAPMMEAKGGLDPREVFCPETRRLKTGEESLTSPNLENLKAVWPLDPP
# How it was run: as §1
# [13] = molecular target: T8, ETS2 (Homo sapiens, UniProt P15036 1-469); conditions: protein: recombinant; tags: N-terminal GST; dsDNA, one strand shown
# T8 sequence: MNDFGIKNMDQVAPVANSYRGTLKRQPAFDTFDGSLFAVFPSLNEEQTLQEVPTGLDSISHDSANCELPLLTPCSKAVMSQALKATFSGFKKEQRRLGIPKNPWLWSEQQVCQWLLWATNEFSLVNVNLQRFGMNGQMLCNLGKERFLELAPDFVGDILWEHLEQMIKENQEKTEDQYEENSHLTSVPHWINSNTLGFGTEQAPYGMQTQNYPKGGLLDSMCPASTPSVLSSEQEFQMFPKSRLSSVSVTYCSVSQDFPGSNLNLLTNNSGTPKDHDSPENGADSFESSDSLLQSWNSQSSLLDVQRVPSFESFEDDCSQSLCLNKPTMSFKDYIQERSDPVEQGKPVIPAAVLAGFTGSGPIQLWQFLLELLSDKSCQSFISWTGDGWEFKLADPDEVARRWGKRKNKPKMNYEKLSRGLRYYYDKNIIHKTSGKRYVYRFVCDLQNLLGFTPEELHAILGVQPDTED
# How it was run: as §1
# [14] = molecular target: T9, SPDEF (Homo sapiens, UniProt O95238 1-335); conditions: protein: recombinant; tags: N-terminal GST; dsDNA, one strand shown
# T9 sequence: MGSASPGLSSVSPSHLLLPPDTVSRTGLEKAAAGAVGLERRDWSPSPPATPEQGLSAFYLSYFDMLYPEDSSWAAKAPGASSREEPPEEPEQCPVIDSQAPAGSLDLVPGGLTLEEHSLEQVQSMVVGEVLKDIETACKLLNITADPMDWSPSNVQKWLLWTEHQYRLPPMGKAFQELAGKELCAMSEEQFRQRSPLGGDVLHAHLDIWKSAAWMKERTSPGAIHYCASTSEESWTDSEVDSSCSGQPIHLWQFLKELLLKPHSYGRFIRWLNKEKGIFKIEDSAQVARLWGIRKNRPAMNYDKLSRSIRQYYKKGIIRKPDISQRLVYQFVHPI
# How it was run: as §1
# [15] = molecular target: T10, ETV7 (Homo sapiens, UniProt Q9Y603 1-341); conditions: protein: recombinant; tags: N-terminal GST; dsDNA, one strand shown
# T10 sequence: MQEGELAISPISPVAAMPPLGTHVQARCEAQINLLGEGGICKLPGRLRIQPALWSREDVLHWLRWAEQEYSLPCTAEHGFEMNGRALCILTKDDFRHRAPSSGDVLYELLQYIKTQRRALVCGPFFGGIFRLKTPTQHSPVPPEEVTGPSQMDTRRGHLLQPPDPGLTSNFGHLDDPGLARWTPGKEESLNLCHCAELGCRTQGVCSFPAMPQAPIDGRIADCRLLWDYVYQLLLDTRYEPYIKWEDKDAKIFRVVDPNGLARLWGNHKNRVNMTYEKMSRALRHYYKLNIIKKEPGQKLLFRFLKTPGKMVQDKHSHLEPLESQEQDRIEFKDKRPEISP
# How it was run: as §1
# [16] = molecular target: T11, ELF5 (Homo sapiens, UniProt Q9UKW6-2 1-255); conditions: protein: recombinant; tags: N-terminal GST; dsDNA, one strand shown
# T11 sequence: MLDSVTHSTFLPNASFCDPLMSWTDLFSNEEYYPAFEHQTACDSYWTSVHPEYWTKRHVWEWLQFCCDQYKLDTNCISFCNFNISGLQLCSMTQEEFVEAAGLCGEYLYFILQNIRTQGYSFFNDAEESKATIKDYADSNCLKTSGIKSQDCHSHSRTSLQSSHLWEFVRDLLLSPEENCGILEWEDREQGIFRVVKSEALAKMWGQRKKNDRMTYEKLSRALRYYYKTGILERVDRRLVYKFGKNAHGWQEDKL
# How it was run: as §1
# [17] = molecular target: T12, ETV3 (Homo sapiens, UniProt P41162-2 1-143); conditions: protein: recombinant; tags: N-terminal GST; dsDNA, one strand shown
# T12 sequence: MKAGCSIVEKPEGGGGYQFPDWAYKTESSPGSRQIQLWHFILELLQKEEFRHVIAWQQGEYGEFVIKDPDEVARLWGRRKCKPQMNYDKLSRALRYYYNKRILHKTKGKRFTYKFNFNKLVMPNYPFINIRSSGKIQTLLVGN
# How it was run: as §1
# [18] = molecular target: ETV6 (Homo sapiens, UniProt P41212 1-452); conditions: protein: recombinant; tags: N-terminal GST; dsDNA, one strand shown
# How it was run: as §1
# ELF4, sequence (Q99607 whole entry): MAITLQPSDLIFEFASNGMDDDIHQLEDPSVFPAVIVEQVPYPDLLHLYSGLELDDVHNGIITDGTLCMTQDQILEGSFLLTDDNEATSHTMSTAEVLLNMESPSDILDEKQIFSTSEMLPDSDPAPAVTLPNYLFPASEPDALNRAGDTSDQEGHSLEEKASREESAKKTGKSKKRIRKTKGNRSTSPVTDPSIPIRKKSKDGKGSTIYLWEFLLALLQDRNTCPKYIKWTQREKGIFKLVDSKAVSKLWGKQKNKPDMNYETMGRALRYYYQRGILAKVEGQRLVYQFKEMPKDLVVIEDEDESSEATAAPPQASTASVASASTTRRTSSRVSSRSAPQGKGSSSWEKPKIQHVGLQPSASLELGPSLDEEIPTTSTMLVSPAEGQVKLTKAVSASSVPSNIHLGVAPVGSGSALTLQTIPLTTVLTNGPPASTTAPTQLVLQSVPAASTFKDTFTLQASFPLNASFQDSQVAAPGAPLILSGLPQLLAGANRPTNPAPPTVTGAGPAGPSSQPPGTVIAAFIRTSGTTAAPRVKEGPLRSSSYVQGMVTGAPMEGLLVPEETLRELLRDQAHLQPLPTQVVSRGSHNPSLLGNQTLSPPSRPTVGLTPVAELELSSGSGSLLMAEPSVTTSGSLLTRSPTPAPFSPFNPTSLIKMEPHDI
# ETV5, sequence (P41161 whole entry): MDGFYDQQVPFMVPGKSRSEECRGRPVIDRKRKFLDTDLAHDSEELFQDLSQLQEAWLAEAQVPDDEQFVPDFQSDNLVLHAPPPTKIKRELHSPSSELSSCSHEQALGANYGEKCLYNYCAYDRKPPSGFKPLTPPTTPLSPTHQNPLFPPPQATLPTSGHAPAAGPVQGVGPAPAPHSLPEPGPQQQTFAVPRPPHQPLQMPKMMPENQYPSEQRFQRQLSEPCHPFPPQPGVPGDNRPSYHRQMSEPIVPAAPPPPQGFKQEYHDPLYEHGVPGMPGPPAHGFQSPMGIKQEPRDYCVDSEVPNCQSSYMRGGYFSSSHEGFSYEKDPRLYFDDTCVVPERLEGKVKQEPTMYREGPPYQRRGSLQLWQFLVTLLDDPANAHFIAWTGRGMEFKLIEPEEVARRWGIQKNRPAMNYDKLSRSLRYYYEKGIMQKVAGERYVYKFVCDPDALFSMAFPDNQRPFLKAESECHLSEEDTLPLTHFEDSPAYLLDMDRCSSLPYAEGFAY
# HSF1, sequence (Q00613 whole entry): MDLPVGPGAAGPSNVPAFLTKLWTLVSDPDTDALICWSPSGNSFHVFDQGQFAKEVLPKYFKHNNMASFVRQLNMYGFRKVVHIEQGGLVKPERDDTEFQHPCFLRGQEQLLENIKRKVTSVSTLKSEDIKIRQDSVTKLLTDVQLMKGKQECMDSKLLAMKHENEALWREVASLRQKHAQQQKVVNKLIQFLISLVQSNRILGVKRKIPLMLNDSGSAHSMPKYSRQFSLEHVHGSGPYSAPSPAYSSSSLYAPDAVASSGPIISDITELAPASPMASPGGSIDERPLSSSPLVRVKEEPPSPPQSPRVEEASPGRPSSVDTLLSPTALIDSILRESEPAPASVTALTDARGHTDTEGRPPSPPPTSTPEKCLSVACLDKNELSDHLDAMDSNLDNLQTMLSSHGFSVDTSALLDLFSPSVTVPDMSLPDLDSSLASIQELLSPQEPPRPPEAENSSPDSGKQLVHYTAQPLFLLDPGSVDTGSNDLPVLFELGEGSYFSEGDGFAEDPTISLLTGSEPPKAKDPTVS
# CRX, sequence (O43186 whole entry): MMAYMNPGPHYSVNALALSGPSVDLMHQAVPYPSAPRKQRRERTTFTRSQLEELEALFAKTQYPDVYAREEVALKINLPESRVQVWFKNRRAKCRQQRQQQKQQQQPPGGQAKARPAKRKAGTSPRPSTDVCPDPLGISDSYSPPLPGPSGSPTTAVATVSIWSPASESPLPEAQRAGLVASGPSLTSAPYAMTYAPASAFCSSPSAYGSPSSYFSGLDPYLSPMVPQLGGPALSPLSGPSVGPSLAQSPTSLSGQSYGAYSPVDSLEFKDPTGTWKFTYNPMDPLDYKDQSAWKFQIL
# ETV1, sequence (P50549 whole entry): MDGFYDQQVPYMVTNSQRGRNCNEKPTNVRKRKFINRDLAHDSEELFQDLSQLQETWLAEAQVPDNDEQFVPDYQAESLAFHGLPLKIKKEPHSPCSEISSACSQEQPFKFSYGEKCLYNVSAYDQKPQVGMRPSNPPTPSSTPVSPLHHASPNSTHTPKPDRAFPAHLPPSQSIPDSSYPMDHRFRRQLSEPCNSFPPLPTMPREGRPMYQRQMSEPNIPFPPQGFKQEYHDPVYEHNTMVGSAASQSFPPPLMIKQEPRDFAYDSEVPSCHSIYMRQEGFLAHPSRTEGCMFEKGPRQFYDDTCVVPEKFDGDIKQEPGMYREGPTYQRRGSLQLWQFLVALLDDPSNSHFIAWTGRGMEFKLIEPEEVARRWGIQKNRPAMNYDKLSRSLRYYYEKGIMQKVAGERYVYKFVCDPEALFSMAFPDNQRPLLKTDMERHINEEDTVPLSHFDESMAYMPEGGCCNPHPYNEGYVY
# ETV6, sequence (P41212 whole entry): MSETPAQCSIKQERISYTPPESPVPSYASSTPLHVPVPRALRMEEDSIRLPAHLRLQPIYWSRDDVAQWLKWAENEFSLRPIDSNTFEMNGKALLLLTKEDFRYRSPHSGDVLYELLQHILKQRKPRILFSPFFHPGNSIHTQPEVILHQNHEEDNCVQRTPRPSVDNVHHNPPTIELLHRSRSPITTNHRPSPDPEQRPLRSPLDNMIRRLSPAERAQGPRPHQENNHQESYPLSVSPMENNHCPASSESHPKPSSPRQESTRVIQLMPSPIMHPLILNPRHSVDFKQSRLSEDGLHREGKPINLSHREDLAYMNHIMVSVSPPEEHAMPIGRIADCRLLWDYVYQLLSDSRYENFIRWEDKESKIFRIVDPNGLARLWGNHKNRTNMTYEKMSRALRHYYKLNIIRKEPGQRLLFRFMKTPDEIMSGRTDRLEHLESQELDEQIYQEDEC
sequence,measurement,setting,value
AAATAT,binding signal,[1],"1.28 fold enrichment (6-mer frequency, TF over GST control)"
same,binding signal,[2],"1.36 fold enrichment (6-mer frequency, TF over GST control)"
same,binding signal,[3],"1.29 fold enrichment (6-mer frequency, TF over GST control)"
same,binding signal,[4],"1.43 fold enrichment (6-mer frequency, TF over GST control)"
same,binding signal,[5],"1.34 fold enrichment (6-mer frequency, TF over GST control)"
same,binding signal,[6],"1.24 fold enrichment (6-mer frequency, TF over GST control)"
same,binding signal,[7],"1.49 fold enrichment (6-mer frequency, TF over GST control)"
same,binding signal,[8],"1.54 fold enrichment (6-mer frequency, TF over GST control)"
same,binding signal,[9],"1.39 fold enrichment (6-mer frequency, TF over GST control)"
same,binding signal,[10],"1.39 fold enrichment (6-mer frequency, TF over GST control)"
same,binding signal,[11],"1.25 fold enrichment (6-mer frequency, TF over GST control)"
same,binding signal,[12],"1.32 fold enrichment (6-mer frequency, TF over GST control)"
same,binding signal,[13],"1.37 fold enrichment (6-mer frequency, TF over GST control)"
same,binding signal,[14],"1.35 fold enrichment (6-mer frequency, TF over GST control)"
same,binding signal,[15],"1.4 fold enrichment (6-mer frequency, TF over GST control)"
same,binding signal,[16],"1.41 fold enrichment (6-mer frequency, TF over GST control)"
same,binding signal,[17],"1.29 fold enrichment (6-mer frequency, TF over GST control)"
same,binding signal,[18],"1.43 fold enrichment (6-mer frequency, TF over GST control)"
